Rows were chosen to be rich in hits. Some 3% of all compounds tested hit in one or more screens of this group.
TexasRed fluor = Texas Red fluorescence interference in TRb-SRC2 counter-screen | TRb/SRC2 Texas Red total fluorescence interference | Potency, µM (doses to about 106 µM), for the others: at the top dose fluorescence change, negative = quenching | 280,000 compounds, 0.29% hits; active means well fitted curve in either direction with a large enough effect; inconclusive means small, poorly fitted or top-dose-only effect
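Human TRb ligand-binding domain at 0.6 uM with 20 nM Texas Red SRC2 peptide in Tris buffer containing 1 uM T3 and 5% DMSO, incubated with compound 5 h at ambient temperature. Total fluorescence (555/632 nm) calculated as parallel + 2 × perpendicular.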
Tau fluor counter = counter-screen for tau fibril formation inhibitors | tau K18 P301L Alexa594 fluorescence, heparin fibrillization | Potency, µM (series often up to 57.7 µM), for the others: at the top dose activity change, negative = decrease | 280,000 compounds, 0.93% hits; further: nearly all actives have a fitted effect of over 55% in size
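Human tau K18 P301L (15 uM unlabeled, 0.24 uM Alexa 594-labeled) in 100 mM sodium acetate pH 7 with 20 uM heparin, 6 hr at 37 C. ThT 30 uM added, 1 hr ambient; Alexa 594 FP and total fluorescence read at 555/632 nm.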
Tau FP inhib = blocks human tau fibril formation measured by polarization; K18 P301L tau heparin fibrillization, Alexa594 FP, 6 h; 280,000 compounds, 0.39% hits; Potency, µM (highest dose often 57.7 µM), for inactives: top-dose activity, negative = inhibition, actives largely listed as inhibitors; P10636; further: nearly all actives have a fitted effect of over 55% in size
Target sequence (P10636 561-689 P618L limits assumed): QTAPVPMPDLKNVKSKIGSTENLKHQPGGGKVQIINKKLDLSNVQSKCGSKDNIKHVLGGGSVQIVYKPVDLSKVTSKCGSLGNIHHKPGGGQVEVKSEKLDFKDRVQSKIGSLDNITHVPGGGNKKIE
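Steps: dispense K18 P301L tau (15 uM plus 0.24 uM Alexa 594 tracer, final) in pH 7 sodium acetate; add compound; add heparin (20 uM final); incubate 6 hr, 37 C; add ThT (30 uM final); after 1 hr ambient, read FP.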
Tau fibril ThT = inhibitors of human tau fibril formation, thioflavin T binding. P10636. recombinant tau K18 P301L, heparin-induced fibrillization, ThT fluorescence. Potency, µM (highest dose often 57.4 µM), inactives show at the top dose activity, negative = inhibition, actives largely listed as inhibitors. 270,000 compounds, 2.1% hits. AID 1460; further: nearly all actives have a fitted effect of over 55% in size
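Fibril formation assay: tau K18 P301L at 15 uM with trace Alexa 594 label, heparin inducer 20 uM, pH 7 sodium acetate buffer, 37 C for 6 hr; endpoint ThT signal.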
TRb SRC2 PPI = inhibitors of human thyroid hormone receptor beta-SRC2 interaction | P10828 | TRbeta-SRC2 peptide binding, fluorescence polarization; receptor liganded with 1 µM T3 | Potency, µM (doses to about 106 µM), for the others: at the top dose activity change, negative = inhibition, most hits filed as inhibitors | 280,000 compounds, 0.065% hits;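 further: plate controls were bound peptide for no effect and peptide without receptor for full effect; nearly all actives have a fitted effect of over 50% in size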
Target sequence (P10828 whole entry, looked up): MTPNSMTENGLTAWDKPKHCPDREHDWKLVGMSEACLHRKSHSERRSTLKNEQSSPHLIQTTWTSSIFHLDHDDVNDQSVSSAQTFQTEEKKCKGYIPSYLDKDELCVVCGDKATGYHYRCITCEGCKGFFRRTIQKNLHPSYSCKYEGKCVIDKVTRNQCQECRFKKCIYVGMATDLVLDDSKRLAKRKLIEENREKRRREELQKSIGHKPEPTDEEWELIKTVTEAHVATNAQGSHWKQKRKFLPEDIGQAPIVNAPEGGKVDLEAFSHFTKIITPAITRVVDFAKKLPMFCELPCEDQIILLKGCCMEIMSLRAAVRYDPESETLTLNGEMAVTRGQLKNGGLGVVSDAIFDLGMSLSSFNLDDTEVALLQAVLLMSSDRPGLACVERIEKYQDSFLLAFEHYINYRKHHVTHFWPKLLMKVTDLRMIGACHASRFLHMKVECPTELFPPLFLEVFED
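Fluorescence polarization of 20 nM Texas Red SRC2 peptide (20-aa NR interaction domain) bound to 0.6 uM human TRb ligand-binding domain, with 1 uM T3, after 5 hr at ambient temperature; inhibition seen as decreased polarization.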
Numbers without * were called inactive; ? = inconclusive; · = no result given; [ ] = remark or other dose. Unless noted, the call rests on the fitted dose curve; in most records, active means well fitted curve in the direction sought with a large enough effect; inconclusive means small, poorly fitted or top-dose-only effect, or another doubt; inactive means no such curve, though single readings can be large; an effect the other way counts as inactive or inconclusive. Unless noted, on the % scale 0 is the no-effect control and ±100 the full control effect; potency means the concentration at half of the fitted maximal effect.

SMILES	TexasRed fluor	Tau fluor counter	Tau FP inhib	Tau fibril ThT	TRb SRC2 PPI
CCOc1ccc(NC(=O)Nc2ccc3nsnc3c2)cc1	-5%	13µM*[quencher]	16%	14µM*	-2%
COC(=O)c1cc(=O)nc2sc3cc(OC)ccc3n12	0%	-1%	2%	-12%	2%
COc1ccc(-c2csc(Nc3ccc(S(=O)(=O)Nc4cc(OC)nc(OC)n4)cc3)n2)cc1	-4%	11µM*[quencher]	3%	16µM*	-2%
COC(=O)C1CCN(C2=C(NS(=O)(=O)c3ccc(Cl)cc3)C(=O)c3ccccc3C2=O)CC1	2%	?	-14%	14µM*	-1%
CCc1cccc2c(C(=O)CSc3nncn3-c3ccccc3OC)c[nH]c12	89µM*[quencher]	1%	-2%	3%	0%
COc1ccc(/C=C/C(=O)c2ccccc2O)cc1	-1%[11.2 µM]	-13%[11.6 µM]	8%[11.6 µM]	?	4%[11.2 µM]
CC(C)CC(=O)Nc1nnc(SCC(=O)Nc2ccc(F)cc2)s1	-3%	-17%	?	-1%	-3%
COC(=O)c1c(NC(=O)c2nc3ccccc3s2)sc2c1CCN(C(C)=O)C2	-14%	-23%	-5%	16µM*	6%
COC(=O)CCC(=O)OC1(C)C(=O)C2=COC(c3ccc(OC)cc3)=CC2=C(Br)C1=O (stereo not given)	0%	-10%	?	13µM*	1%
CCOC(=O)c1c(N)sc2c1CCC(CC)C2 (stereo not given)	-9%	?	0%	?	-8%
COCCN1CCc2nc(SCC(=O)Nc3ccc(C)c(Cl)c3)[nH]c(=O)c2C1	0%	-9%	-1%	15%	-1%
CC1=NN(c2ccccc2)C(=O)/C1=C/C=C/c1ccccc1	-1%	?	?	16µM*	-8%
CCc1ccc(-n2nc3ccc(NC(=O)c4ccc(C#N)cc4F)cc3n2)cc1	?	-10%	-7%	-10%	?
CCN(CC)S(=O)(=O)c1cccc(NC(=O)/C=C/c2cccc([N+](=O)[O-])c2)c1	6%	13µM*[quencher]	-18%	?	2%
O=C(N/N=C/c1cc2c3c(c1O)CCCN3CCC2)c1ccccc1O	-2%	11µM*[quencher]	-5%	13µM*	-8%
CCOC(=O)C1(C)/C(=N/Nc2cccc(Cl)c2)C(=O)C(=O)N1c1ccccc1 (stereo not given)	-1%	-16%	-4%	20µM*	-10%
COc1ccc(NC(=S)NNc2ccc(S(=O)(=O)Nc3ccccc3C(=O)O)cc2[N+](=O)[O-])cc1	-11%	10µM*[quencher]	?	13µM*	2%
Cc1cc(Cl)ccc1NC(=O)CN1C(=O)CSc2ccc(S(=O)(=O)N(C)C)cc21	0%	4%	-2%	14%	1%
CCOc1ccc(-c2csc(/C(C#N)=C\c3ccc(O)c([N+](=O)[O-])c3)n2)cc1	0%	7.1µM*[quencher]	?	1.3µM*	12%
O=C(O)c1ccccc1-c1ccc(/C=C/c2cc(C(F)(F)F)[nH]c(=O)n2)o1	6%	11%	1%	11%	-2%
Cc1ccsc1/C=N/Nc1nc2ccccc2s1	-4%	-2%	?	8%	2%
CNS(=O)(=O)c1ccc2c(c1)NC(=O)C1CCCN21 (stereo not given)	-1%	-11%	?	?	4%
COc1cc(/C=C2\SC(=Nc3ccc(O)cc3)NC2=O)cc(OC)c1O	-23%	-4%	4%	?	12%
Oc1ccc(/C=N/Nc2nc(N3CCCCCC3)nc(N3CCCCCC3)n2)c(O)c1	-1%	10µM*[quencher]	-14%	?	5%
CC1=NN(c2ccccc2)C(=O)C1C=Nc1ccc(N(C)C)cc1 (stereo not given)	12%	?	5%	7.9µM*	?
SMILES	TexasRed fluor	Tau fluor counter	Tau FP inhib	Tau fibril ThT	TRb SRC2 PPI
O=C(Nc1ccc(N2CCCC2)c(Cl)c1)c1cccs1	-1%	16µM*[quencher]	11%	?	1%
Cc1cccc(Nc2nc(N)c([N+](=O)[O-])c(NCCO)n2)c1	-3%	4%	15%	?	-1%
COc1ccc(NC(=O)Cn2c(=O)n(C(C)C)c(=O)c3oc4ccccc4c32)cc1Cl	0%	?	?	7%	2%
CC(=O)c1ccc(N2CCN(c3nc4c(S(=O)(=O)c5ccc(C)c(C)c5)nnn4c4ccc(Cl)cc34)CC2)cc1	-29%	-8%	?	0%	1%
Cc1ccc(NC(=O)c2c(C)oc3ncn(CC(C)C)c(=O)c23)nc1	-65%	-19%	-9%	-16%	-17%
CCOc1cccc(C(=O)Nc2ccc(-c3nc4ncccc4o3)cc2C)c1	-4%	-6%	4%	?	7%
COc1ccc(-c2[nH]ncc2-c2ccc3c(c2)OCCO3)c(O)c1	-1%	-28%	7%	-4%	9%
O=S(=O)(Nc1cc(Sc2cccc3cccnc23)c(O)c2ccccc12)c1ccc(F)cc1	-9%	14µM*[quencher]	28µM*	13µM*	?
CN1/C(=C/c2cc[n+](C)c3ccccc23)C=Cc2ccccc21	0%	-30%	?	7.1µM*	4%
CCOc1ccccc1NC(=O)C(OC(=O)c1ccccc1NS(=O)(=O)c1cccs1)c1ccccc1 (stereo not given)	0%[53 µM]	-13%	-1%	5%	7%[53 µM]
CC(C)Cn1cc(NC(=O)Nc2cccc(C(F)(F)F)c2)c2ccccc2c1=O	?	8.9µM*[quencher]	?	-10%	-20%
Cc1cc(C)cc(NC(=O)C2CCCN(c3cnccn3)C2)c1 (stereo not given)	1%	-6%	-1%	-1%	3%
CCOc1ccccc1-c1nnc2n1N=C(c1cccc(OC)c1)CS2	-1%	·	·	·	2%
COc1cc(/C=C2\C(=O)NN(c3ccc(C)cc3)C2=O)cc([N+](=O)[O-])c1O	-7%	?	-4%	13µM*	-1%
Cc1nn2c(NCC(C)C)c3c(nc2c1-c1ccccc1)CCC3	2%	-5%	2%	-11%	-15%
Cn1nnnc1SCC(=O)Nc1ccccc1N1CCOCC1	1%	-4%	-2%	-6%	-7%
COc1cccc(-c2nn(C)c3sc(C(=O)Nc4ccc5c(c4)OCCO5)cc23)c1	0%	0%	9%	-3%	2%
O=S(=O)(Nc1ccc(-c2ccc(N3CCCC3)nn2)cc1)c1cccc(C(F)(F)F)c1	708µM*[quencher]	-29%	9%	-8%	-8%
CNc1ccc(Br)cc(C(=O)/C=C/c2ccc(Cl)cc2Cl)c1=O	-6%	?	?	10µM*	0%
CN=C(c1ccco1)n1c(=S)nc(-c2ccco2)n(C)c1=S	-4%	-22%	?	28µM*	-7%
CN(C)c1ccc(Nc2nc3ccccc3n3nnnc23)cc1	-1%	11µM*[quencher]	13%	7.9µM*	-1%
